Reference: PubChem BioAssay (NCI)
Compounds without any hit were thinned out: in the full panel of roughly 83,000, 20% have a hit.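 Growth was measured after 48 h exposure to one concentration of compound in 96-well plates. Values under 10 count as active.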 A number with no mark means an inactive call. The source made the active and inactive calls.

Columns and labels:
Experiment in all cases: NCI-60 one-dose screen, 48 h (100 = growth as untreated, 0 = no growth, -100 = all killed)
Settings in all cases: 10 µM unless noted
DU-145 prostate = test system: DU-145 prostate
K-562 leukemia = test system: K-562 leukemia
MALME-3M melanoma = test system: MALME-3M melanoma
MDA-MB-231 breast = test system: MDA-MB-231 breast
RXF 393 renal = test system: RXF 393 renal
SF-268 CNS = test system: SF-268 CNS
SF-295 CNS = test system: SF-295 CNS
SF-539 CNS = test system: SF-539 CNS
UACC-257 melanoma = test system: UACC-257 melanoma
M14 melanoma = test system: M14 melanoma
HCT-15 colon = test system: HCT-15 colon
HT29 colon = test system: HT29 colon
SNB-75 CNS = test system: SNB-75 CNS
SNB-19 CNS = test system: SNB-19 CNS
U251 CNS = test system: U251 CNS
PC-3 prostate = test system: PC-3 prostate
SK-MEL-5 melanoma = test system: SK-MEL-5 melanoma
UACC-62 melanoma = test system: UACC-62 melanoma
LOX IMVI melanoma = test system: LOX IMVI melanoma
SK-MEL-28 melanoma = test system: SK-MEL-28 melanoma

Compound	growth (DU-145 prostate)	growth (K-562 leukemia)	growth (MALME-3M melanoma)	growth (MDA-MB-231 breast)	growth (RXF 393 renal)	growth (SF-268 CNS)	growth (SF-295 CNS)	growth (SF-539 CNS)	growth (UACC-257 melanoma)	growth (M14 melanoma)	growth (HCT-15 colon)	growth (HT29 colon)	growth (SNB-75 CNS)	growth (SNB-19 CNS)	growth (U251 CNS)	growth (PC-3 prostate)	growth (SK-MEL-5 melanoma)	growth (UACC-62 melanoma)	growth (LOX IMVI melanoma)	growth (SK-MEL-28 melanoma)
CC(C)Cn1cnc2c(NCn3nc(-c4cc(Cl)cc(Cl)c4Cl)n(/N=C/c4ccc(Cl)cc4)c3=S)nc3ccccc3c21	106%	53.8%	109%	73.4%	80.7%	102%	71.9%	90.4%	77.2%	104%	91.1%	91.1%	90.5%	108%	86.6%	83.6%	57.2%	72%	74.4%	112%
CC1C(=O)NC2=Nc3ccccc3C(=O)NN21 (stereo not given)	119%	101%	104%	90.4%	116%	113%	105%	103%	114%	102%	108%	103%	86.7%	107%	101%	92.4%	94.5%	92.2%	95.4%	120%
O=C1C(=O)c2c(nc3ccc(Cl)cn23)-c2ccccc21	-100% (active)	-100% (active)	-81.8% (active)	-59% (active)	-100% (active)	-95.3% (active)	-80.3% (active)	-100% (active)	-93.3% (active)	-98.7% (active)	-100% (active)	-84.8% (active)	-87.7% (active)	-100% (active)	-100% (active)	-86.6% (active)	-100% (active)	-100% (active)	-100% (active)	-100% (active)
Cc1cnc2nc(-c3ccc(N(C)C)cc3)cn2c1	109%	97.1%	97.8%	107%	79.7%	122%	106%	100%	102%	100%	107%	112%	133%	107%	110%	121%	99.4%	96%	106%	123%
NS(=O)(=O)c1ccc(-n2ncc3c(NC4CCCCC4)ncnc32)cc1	100%	54.4%	108%	85.9%	13.4%	116%	48.9%	90.9%	79.6%	98.2%	86.4%	81.9%	113%	94.1%	96.3%	92.9%	88.1%	97.2%	80.8%	98%
CC[N+](CCCCCCCCCC[N+](CC)(c1ccccn1)c1ccccn1)(c1ccccn1)c1ccccn1	13.6%	-2.68% (active)	-10.7% (active)	15.9%	46.1%	17.1%	-71.2% (active)	11%	-19.2% (active)	10.3%	58.6%	-34% (active)	6.81% (active)	13.3%	6.56% (active)	2.94% (active)	-72.4% (active)	0.363% (active)	-54.4% (active)	15.1%
Cc1onc(-c2ccccc2Cl)c1C(=O)N[C@@H]1C(=O)N2[C@@H]1SC(C)(C)[C@@H]2C(=O)O	123%	91.6%	94.2%	113%	115%	110%	104%	112%	108%	98.2%	106%	105%	103%	105%	98.4%	98.3%	101%	99.5%	99.9%	117%
O=c1ccn(C2CC=C(CO)O2)c(=O)[nH]1 (stereo not given)	108%	92.8%	80.9%	104%	8.91% (active)	109%	92.9%	99.8%	78.3%	81.4%	105%	111%	108%	108%	102%	85.9%	90%	91.7%	94%	106%
CN[C@@H]1C(OC2[C@H](O[C@H]3[C@H](O)[C@@H](O)[C@H](N=C(N)N)[C@@H](O)[C@@H]3N=C(N)N)OC(C)[C@]2(O)CO)OC(CO)C(O)C1O (stereo not given in full)	109%	113%	106%	104%	114%	118%	103%	109%	107%	112%	112%	98.5%	103%	113%	103%	108%	105%	114%	104%	104%
CCOC(=O)C1=CCC(n2cc(C)c(=O)[nH]c2=O)O1 (stereo not given)	119%	99.4%	120%	97.3%	-5.82% (active)	117%	116%	101%	96.3%	106%	111%	110%	103%	103%	98.8%	84.7%	112%	96%	98.6%	112%
Cc1ccc2nc(SCC(=O)Nc3ccc(-c4nc5ccccc5s4)c(Cl)c3)[nH]c2c1	132%	109%	131%	113%	98.6%	105%	106%	109%	96.9%	111%	101%	106%	94.6%	102%	105%	107%	102%	90.3%	107%	118%
C[C@@H]1C[C@@H]([C@@H](CC2CC(=O)NC(=O)C2)OC(=O)CC(=O)c2ccccc2)C(=O)[C@@H](C)C1	11.8%	17.7%	-0.912% (active)	17.5%	-13.7% (active)	15.6%	4.68% (active)	5.1% (active)	-4.59% (active)	10.9%	8.97% (active)	10.4%	17.8%	18.9%	14.7%	12.3%	7.03% (active)	11.2%	11.3%	13.5%
CCCCN=C(N)c1ccc(OCCSCCOc2ccc(C(N)=NCCCC)cc2)cc1	55.3%	40.9%	39.3%	58.7%	92.6%	35.6%	-36.4% (active)	55%	39.9%	81.6%	90.5%	44%	65.7%	36.7%	34.5%	44.4%	22.6%	58.3%	58.1%	69.6%
N#Cc1c(-c2ccc(F)cc2)n2c(nc1=O)SC(=O)C2=O	124%	108%	90.8%	114%	96.5%	93.4%	103%	115%	85.8%	105%	106%	105%	83.8%	103%	92.2%	92.1%	96.5%	80.2%	87.3%	102%
CCSc1nc(Nc2ccc(S(=O)(=O)Nc3ccon3)cc2)c(C#N)c(-c2cccc(Br)c2)n1	112%	77.9%	105%	97%	94.7%	99.3%	82%	82.2%	115%	104%	87.3%	91.8%	93.3%	100%	81.1%	79.6%	85.4%	91.5%	94.1%	103%
